Out of some 59,000 compounds screened, about 6,200 (11%) were called active. About 9% were inconclusive and are not listed. Rule as the data show it: active = max dye-equivalent concentration above about 10 nM; inconclusive = mostly about 1.1 nM to 9.6 nM; inactive = weaker than that. This excerpt belongs to a sample that is enriched for actives.
Test: qHTS Assay for Spectroscopic Profiling in 4-MU Spectral Region
Conditions: compound autofluorescence, 340/450 nm, 4-MU equivalents; hits give high values
Outline: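 Compounds in 100 mM Tris, pH 8.0, sat 15 min at room temperature before fluorescence was read at 340 nm excitation/450 nm emission; a per-plate six-point 4-MU standard curve converted signals to dye-equivalent concentration at each compound concentration.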

Row | Structure (SMILES) | max dye-equivalent concentration
1 | C=CCn1c(COc2cccc3cccnc23)nnc1SCC(=O)OC | inactive
2 | CCCc1cc(=O)oc2c(C)c(O)c(CN3CCCCC3)cc12 | 7800 nM (active)
3 | COCCNC(=O)c1snc2ccc(Cl)cc12 | 49 nM (active)
4 | COc1ccccc1CN1CC2(CCN(S(=O)(=O)c3ccccc3)CC2)C1 | inactive
5 | C=CCn1c(C(C)NC(=O)CC)nc2ccccc21 (stereo not given) | inactive
6 | CN(c1nc2ccccc2n2c(-c3ccco3)nnc12)S(=O)(=O)c1ccccc1 | 39 nM (active)
7 | OCCN1CCN(CC/C=C2\c3ccccc3Sc3ccc(C(F)(F)F)cc32)CC1 | inactive
8 | CCOC(=O)C1C(=O)OC2(CCCC2)C1C(=O)OCC (stereo not given) | inactive
9 | COCCCNC(=O)c1ccc(CNS(=O)(=O)c2ccc(NC(C)=O)cc2)cc1 | inactive
10 | CCSc1nc(=S)n(CC)c(C)c1C(C)=O | inactive
11 | COc1ccccc1NC(=O)C1=C(C)NC2=C(C(=O)CCC2)C1c1ccc(C)o1 (stereo not given) | 16 nM (active)
12 | Oc1c(C(c2ccccn2)N2CCOCC2)ccc2cccnc12 (stereo not given) | inactive
13 | CCOC(=O)c1ccc(CS(=O)c2ccc(Cl)cc2)o1 (stereo not given) | inactive
14 | COc1ccc(-c2nnc(SCC(=O)c3ccco3)n2-c2ccccc2)cc1 | inactive
15 | Cc1ccc(C(=O)NCC2CCCO2)o1 (stereo not given) | inactive
16 | CC(C)(C)OC(=O)c1c(N)n(CCCN2CCCC2=O)c2nc3ccccc3nc12 | 6400 nM (active)
17 | Cc1cc(C)nc(N2CCN(c3ncnc4c3oc3ccccc34)CC2)n1 | inactive
18 | COc1cc(Cl)cc(C2NC(=O)NC(C)=C2C(=O)NCc2ccccc2)c1O (stereo not given) | inactive
19 | Cn1nnnc1SCC(=O)N1CCN(C(c2ccccc2)c2ccccc2)CC1 | inactive
20 | O=C(COc1ccc2oc3c(c2c1)CCCC3)Nc1ccccn1 | inactive
21 | Fc1ccc2nc(-c3ccccc3)nc(SCc3nnc(-c4ccccc4)o3)c2c1 | 29 nM (active)
22 | Cn1c(-c2ccc(F)cc2)cnc1SCC(=O)NCc1ccco1 | inactive
23 | CCOC(=O)Nc1ccc2c(c1)N(C(=O)CN1CCN3CCCC3C1)c1ccccc1CC2 (stereo not given) | inactive
24 | COCCn1c(CN2CCC(Cc3ccccc3)CC2)nc2c1c(=O)n(C)c(=O)n2C | inactive
25 | CCn1c(CSc2nncn2-c2ccc(OC)cc2)nc2cc(S(=O)(=O)N(C)C)ccc21 | inactive
26 | c1ccc(-c2cc(-c3nnc4sc(-c5ccccn5)nn34)[nH]n2)cc1 | inactive
27 | Cc1csc(NC(=O)NC2(C(F)(F)F)Oc3ccccc3O2)n1 | 110 nM (active)

Row | Structure (SMILES) | max dye-equivalent concentration
28 | O=C1CSC(=O)N1CCOCCN1C(=O)CSC1=O | inactive
29 | O=C1NC(c2cc3c(cc2Cl)OCO3)Oc2ccccc21 (stereo not given) | inactive
30 | COc1ccc(CCn2c(NCCCN3CCOCC3)nc3c2c(=O)[nH]c(=O)n3C)cc1 | inactive
31 | O=C(CN1CCOCC1)N1CCCc2c1c(=O)oc1ccc(OCc3ccccc3)cc21 | 45 nM (active)
32 | O=C(CN(Cc1ccccc1)C(=O)c1ccc2c(c1)OCCO2)NCc1ccc2c(c1)OCO2 | inactive
33 | c1ccc2[nH]c(NCCN3CCOCC3)nc2c1 | inactive
34 | Fc1ccc(-c2nnc(CSc3nnc(-c4ccc5c(c4)OCO5)o3)o2)cc1 | inactive
35 | COc1ccc(CCN2C(=O)c3[nH]nc(-c4ccccc4O)c3C2c2ccc(C)cc2)cc1OC (stereo not given) | 110 nM (active)
36 | COc1ccc(CC(=O)Nc2ccc(-c3nnc(-c4ccc(C)cc4)o3)cc2)cc1 | inactive
37 | COc1ccc2[nH]cc(CCNc3ncnc4ccc(-c5ccccc5CN(C)C)cc34)c2c1 | inactive
38 | CC1=C(C(=O)Nc2ccccc2)C(c2cccs2)C(C#N)=C(SCC#N)N1 (stereo not given) | inactive
39 | CCNC(=O)CN(c1ccc(C)cc1)S(=O)(=O)c1ccc(SC)cc1 | inactive
40 | COc1ccc(Cc2nnc(NC(=O)Cc3cccs3)s2)cc1 | inactive
41 | CCOC(=O)c1c(C)oc2ccc(OCC(=O)N(CC)CC)cc12 | inactive
42 | O=c1c2[nH]c3ccc(Cl)cc3c2ncn1Cc1ccccn1 | inactive
43 | COc1ccc(S(=O)(=O)N2CCOCC2)cc1C(=O)Nc1nc2ccccc2s1 | 35 nM (active)
44 | CN1C(=O)c2ccc(NC(=O)c3c(F)c(F)c(F)c(F)c3F)cc2C1=O | 98 nM (active)
45 | Cc1cc(C)c(C#N)c(SCS(=O)c2ccc(C(C)(C)C)cc2)n1 (stereo not given) | inactive
46 | CCCn1nnc2sc3c(c2c1=O)CCC(C)C3 (stereo not given) | 33 nM (active)
47 | Cc1cc(N2C(=O)c3ccc(C(=O)NCc4ccccc4)cc3C2=O)no1 | inactive
48 | COc1ccc(OCC(=O)N2CCN(C(=O)c3cccs3)CC2)cc1 | inactive
49 | O=C(NC1CC2CCCC(C1)N2C(=O)N1CCCCC1)C1CCCCC1 (stereo not given) | inactive
50 | O=C(Nc1nc2ccc(S(=O)(=O)N3CCCC3)cc2s1)C1CCCO1 (stereo not given) | inactive
51 | COc1ccc(OCCCC(=O)Nc2nnc(C3CCCO3)s2)cc1 (stereo not given) | inactive
52 | CCOC(=O)c1c(NC(=O)CSc2nnc(Cc3csc(N)n3)n2C)sc(C)c1C | inactive
53 | Cc1ccnc(SCCn2c(Br)nc3c2c(=O)[nH]c(=O)n3C)n1 | inactive
54 | COc1ccc(-c2cc3ccc(OCc4nn[nH]n4)cc3oc2=O)cc1 | 8100 nM (active)

Row | Structure (SMILES) | max dye-equivalent concentration
55 | CCCCNC(=O)c1c[nH]c2ccc(S(=O)(=O)Nc3ccc(OCC)cc3)cc2c1=O | inactive
56 | COc1ccc(NC(=O)c2c(SC)nsc2SC)cc1 | inactive
57 | CC(=O)O[C@]1(C(C)=O)CC[C@@H]2[C@@H]3C=C(C)C4=CC(=O)CC[C@@]4(C)[C@H]3CC[C@]21C | inactive
58 | O=C(c1c(Cl)nc2sccn12)N1CCCc2ccccc21 | inactive
59 | c1ccc2sc(SCCSc3nc4ccccc4s3)nc2c1 | inactive
60 | Fc1ccc2[nH]c3c(N4CCSCC4)ncnc3c2c1 | 47 nM (active)
61 | CN1CCN(CCCNC(=O)c2cc3c(=O)oc4ccccc4c3s2)CC1 | inactive
62 | NC(=O)C1CCN(C2OC(=O)c3ccccc32)CC1 (stereo not given) | inactive
63 | CCOc1cc(CN2CCN(C(=O)CC(C)C)CC2)ccc1OC | inactive
64 | COc1ccccc1N1CCN(C(=O)CSc2nnc(-c3ccoc3C)o2)CC1 | inactive
65 | CCOc1ccc2[nH]c(=O)c(CN(CCCO)C(C)=O)cc2c1 | 300 nM (active)
66 | C=CCn1c(C2CC(=O)N(c3ccc(C)cc3)C2)nc2ccccc21 (stereo not given) | inactive
67 | Nc1ncc(-c2cc3ccccc3oc2=O)s1 | inactive
68 | CCC(C)(C)NC(=O)C(c1cccn1C)N(Cc1ccc(C)cc1)C(=O)Cn1nnc2ccccc21 (stereo not given) | inactive
69 | Cc1ccc(Cn2c(C)nc3c(c2=O)c2nc4ccccc4nc2n3Cc2ccco2)cc1 | 760 nM (active)
70 | Cc1cccc2cc(CN(Cc3cccs3)C(c3nnnn3C3CCCC3)C(C)C)c(=O)[nH]c12 (stereo not given) | inactive
71 | Cc1ccc(S(=O)(=O)NCc2nc3ccccc3c(=O)n2N)cc1 | inactive
72 | CCOC(=O)CN(C)Cc1c[nH]c2ccccc12 | inactive
73 | CCN(CC)CCN1C(=O)C(=O)/C(=C(/O)c2ccc(OC)c(OC)c2)C1c1ccccn1 (stereo not given) | 33 nM (active)
74 | CC(=O)Nc1ccc(S(=O)(=O)NCCc2ccccc2)cc1 | inactive
75 | Cn1cccc1C(=O)N1CCC2(CC1)CN(c1cccc(-c3ccccc3)c1)C2 | inactive
76 | COc1ccc(-c2cn3ccsc3n2)cc1 | inactive
77 | Cc1nc(-c2ccc(NC(=O)c3cccs3)cc2)cs1 | 220 nM (active)
78 | O=C(CS(=O)(=O)Cc1ccccc1)NCC1CCCO1 (stereo not given) | inactive
79 | Cc1ccc(NC(=O)C2CCCN(S(=O)(=O)c3c(C)noc3C)C2)c(C)c1 (stereo not given) | inactive
80 | O=C(CSc1nnc(-c2ccco2)o1)NCC(=O)c1ccccc1 | inactive
81 | Cc1cc(C)nc(NC(=O)C(C)N2C(=O)c3ccccc3C2=O)n1 (stereo not given) | inactive

Row | Structure (SMILES) | max dye-equivalent concentration
82 | Cc1noc(COc2ccccc2OCC(O)CNC(C)(C)C)n1 (stereo not given) | inactive
83 | C/C=C1\C(=O)C[C@@H]2[C@@H]3CCC4=CC(=O)CC[C@@]4(C)[C@H]3CC[C@@]12C | 12 nM (active)
84 | O=C(Oc1ccc(-c2nc(-c3ccccn3)no2)cc1)c1ccccc1 | inactive
85 | CCCCCC(=O)Nc1ccc2oc(-c3ccncc3)nc2c1 | 23 nM (active)
86 | CC(C)(C)C(=O)CCN1C(=O)C2(OCCO2)c2ccccc21 | inactive
87 | Cc1c(NC(=O)c2coc(=O)c(Br)c2)c(=O)n(-c2ccccc2)n1C | 190 nM (active)
88 | CCOc1ccc2nc(NC(=O)CSc3nc4c(c(=O)n(C)c(=O)n4C)n3CC)sc2c1 | inactive
89 | COc1ccc(Cl)cc1NC(=O)c1oc(C)nc1C | 15 nM (active)
90 | CCN1C(=O)/C(=C\N2CCN(c3cccc(Cl)c3)CC2)SC1=S | inactive
91 | O=C(c1ccco1)N1CCN(C(=O)C2c3ccccc3Oc3ccccc32)CC1 | inactive
92 | C[C@H](NC(=O)OC(C)(C)C)c1nnc(SCC(=O)Nc2ccc(Br)cc2)o1 | inactive
93 | CNc1nc(-c2ccccc2OC)nc2ccccc12 | inactive
94 | O=C(O)CSCNC(=O)CC12CC3CC(CC(C3)C1)C2 | inactive
95 | O=C(O)c1ccc(NC(=O)C2CCCCC2)cc1 | inactive
96 | CCC(C(=O)NC1CCCC1)N(C(=O)c1snc(C(N)=O)c1N)c1ccc2c(c1)OCCO2 (stereo not given) | inactive
97 | Cc1ccc(Cc2cncc(O)c2)cc1S(=O)(=O)O | inactive
98 | Cc1cc(=O)n2nc(N3CCCC(C(=O)N4CCN(C)CC4)C3)sc2n1 (stereo not given) | inactive
99 | O=C(NCCc1ccc2c(c1)OCCO2)c1cc2ccccc2o1 | inactive
100 | CCOC(=O)C1CCN(Cc2coc3ccc(Cl)cc3c2=O)CC1 | inactive
101 | CCSc1nc(C)nc2c1oc1ccccc12 | inactive
102 | O=C(CCc1ccccc1)Nc1ccc(NC(=O)C2CC2)nc1 | inactive
103 | C=CCOc1ccc(C2/C(=C(\O)c3c(C)[nH]c(C(=O)OC)c3C)C(=O)C(=O)N2CCN(C)C)cc1 (stereo not given) | inactive
104 | CC(C(=O)O)N1C(=O)c2cccc3cccc1c23 (stereo not given) | 15 nM (active)
105 | O=C1CC(c2cccc(F)c2)C2=C(CCCC2=O)N1 (stereo not given) | inactive
